From PubChem BioAssay (NCATS)
Results filed as inconclusive are left out. A number with no mark means an inactive call. Active and inactive are the calls of the source. Calls come from the whole dose curve.

Assay: Primary qHTS for inhibitors of MERS-S pseudo-typed particle cell entry (AID 1479149); note: nearly all actives have a fitted effect of over 60% in size
Settings: MERS-S pseudotyped particle entry, luciferase; series mostly up to 57.1 µM; activity change, negative = inhibition: at the top concentration
% is set by controls: 0 for no effect and ±100 for the full control effect.

| Compound | outcome | activity change, negative = inhibition |
| --- | --- | --- |
| O=C(O)[C@@H](O)[C@H](O)[C@H](O)[C@@H](O)C(=O)O | inactive |  |
| COc1ccccc1OCC(O)CO (centres undefined) | inactive |  |
| Oc1ccc(OCc2ccccc2)cc1 | inactive |  |
| CC(=O)OCC[N+](C)(C)C | inactive |  |
| CCCCC(=O)OCC(=O)[C@H]1[C@H](C)C[C@H]2[C@@H]3C[C@H](F)C4=CC(=O)C=C[C@]4(C)[C@@]3(F)[C@@H](O)C[C@@]21C | inactive |  |
| COc1c2occc2cc2ccc(=O)oc12 | inactive |  |
| COc1ccc(NS(=O)(=O)c2ccc(N)cc2)nn1 | inactive |  |
| O=c1[nH]cnc2[nH]ncc12 |  | 3.94% [at 114 µM] |
| C=CCc1ccc(O)c(OC)c1 |  | 0.726% |
| Cc1ccc(C(=O)c2ccc(CC(=O)O)n2C)cc1 | inactive |  |
| COc1ccc(C2CNC(=O)C2)cc1OC1CCCC1 (centres undefined) | inactive |  |
| CN(CC1(C)CCCO1)S(=O)(=O)c1ccc(Cl)c(S(N)(=O)=O)c1 (centres undefined) |  | -17.9% |
| NS(=O)(=O)c1cc2c(cc1Cl)NC(CC1CCCC1)NS2(=O)=O (centres undefined) | inactive |  |
| CN[C@@H]1[C@@H](O)[C@@H](O[C@@H]2[C@H](O)[C@H](O[C@H]3OC(CN)=CC[C@H]3N)[C@@H](N)C[C@H]2N)OCC1(C)O (some centres undefined) | inactive |  |
| NC(N)=NCCN1CCCCCCC1 | inactive [at 0.573 µM] |  |
| COc1ccc2[nH]cc(CCNC(C)=O)c2c1 |  | 0.177% |
| NCCNCCNCCNCCN | inactive [at 11.4 µM] |  |
| C[C@]12CCC(=O)C=C1CC[C@H]1[C@@H]3CC[C@](O)(C(=O)CO)[C@@]3(C)C[C@H](O)[C@@]12F | inactive |  |
| COc1ccc(C(=O)c2ccccc2)c(O)c1 | inactive |  |

| Compound | outcome | activity change, negative = inhibition |
| --- | --- | --- |
| O=C(O)c1cccnc1 | inactive |  |
| COc1ccc(O)cc1 | inactive |  |
| COc1ccnc(CS(=O)c2nc3ccc(OC(F)F)cc3[nH]2)c1OC (centres undefined) |  | -0.488% |
| COC(=O)C1=C(C)NC(C)=C(C(=O)OCCc2ccc(N3CCN(C(c4ccccc4)c4ccccc4)CC3)cc2)C1c1cccc([N+](=O)[O-])c1 (centres undefined) | inactive |  |
| Cc1ccc(C(=O)C(=O)O)cc1C | inactive |  |
| CC(=O)OCC(=O)[C@@]1(OC(C)=O)[C@@H](C)C[C@H]2[C@@H]3C[C@H](F)C4=CC(=O)C=C[C@]4(C)[C@@]3(F)[C@@H](O)C[C@@]21C | inactive |  |
| CC(=O)NCCCS(=O)(=O)O |  | 1.18% |
| CCCCCCCN(CC)CCCC(O)c1ccc(NS(C)(=O)=O)cc1 (centres undefined) | inactive |  |
| O=C1O[C@H](CO)[C@@H](O)[C@H](O)[C@H]1O | inactive |  |
| CCCc1nn(C)c2c(=O)[nH]c(-c3cc(S(=O)(=O)N4CCN(C)CC4)ccc3OCC)nc12 | inactive |  |
| Cc1c(NC(=O)c2cccnc2)c(=O)n(-c2ccccc2)n1C | inactive |  |
| OC[C@H]1O[C@@H](Oc2ccc(O)cc2)[C@H](O)[C@@H](O)[C@@H]1O | inactive |  |
| CC(C)=CCC1C(=O)N(c2ccccc2)N(c2ccccc2)C1=O | inactive |  |
| CC(=O)O[C@@H]1CC2C3CCc4cc(OC(=O)c5ccccc5)ccc4C3CCC2(C)[C@H]1OC(C)=O (some centres undefined) | inactive |  |
| CC(=O)Nc1c(I)c(NC(C)=O)c(I)c(C(=O)O)c1I | inactive |  |
| O=C(c1ccccc1)c1ccccc1 | inactive |  |
| C[C@@H]1O[C@@H](OC[C@H]2O[C@@H](Oc3c(-c4ccc(O)c(O)c4)oc4cc(O)cc(O)c4c3=O)[C@H](O)[C@@H](O)[C@@H]2O)[C@H](O)[C@H](O)[C@H]1O | inactive |  |
| CCC[C@@H]1C[C@@H](C(=O)N[C@@H]([C@H]2O[C@H](SC)[C@H](O)[C@@H](O)[C@H]2O)[C@@H](C)O)N(C)C1 | inactive |  |

Assay: Primary qHTS for Vero E6 cytotoxicity: counterscreen for inhibitors of SARS-S pseudo-typed particle cell entry (AID 1479150)
Settings: cell viability; series mostly up to 57.1 µM; activity change, negative = cytotoxicity: at the top concentration

| Compound | outcome | activity change, negative = cytotoxicity |
| --- | --- | --- |
| O=C(O)[C@@H](O)[C@H](O)[C@H](O)[C@@H](O)C(=O)O | inactive |  |
| COc1ccccc1OCC(O)CO (centres undefined) | inactive |  |
| Oc1ccc(OCc2ccccc2)cc1 |  | -7.04% |
| CC(=O)OCC[N+](C)(C)C |  | 1.71% |
| CCCCC(=O)OCC(=O)[C@H]1[C@H](C)C[C@H]2[C@@H]3C[C@H](F)C4=CC(=O)C=C[C@]4(C)[C@@]3(F)[C@@H](O)C[C@@]21C | inactive |  |
| COc1c2occc2cc2ccc(=O)oc12 | inactive |  |
| COc1ccc(NS(=O)(=O)c2ccc(N)cc2)nn1 | inactive |  |
| O=c1[nH]cnc2[nH]ncc12 |  | 2.78% [at 114 µM] |
| C=CCc1ccc(O)c(OC)c1 |  | -1.79% |
| Cc1ccc(C(=O)c2ccc(CC(=O)O)n2C)cc1 |  | -5.65% |
| COc1ccc(C2CNC(=O)C2)cc1OC1CCCC1 (centres undefined) | inactive |  |
| CN(CC1(C)CCCO1)S(=O)(=O)c1ccc(Cl)c(S(N)(=O)=O)c1 (centres undefined) | inactive |  |
| NS(=O)(=O)c1cc2c(cc1Cl)NC(CC1CCCC1)NS2(=O)=O (centres undefined) | inactive |  |
| CN[C@@H]1[C@@H](O)[C@@H](O[C@@H]2[C@H](O)[C@H](O[C@H]3OC(CN)=CC[C@H]3N)[C@@H](N)C[C@H]2N)OCC1(C)O (some centres undefined) | inactive |  |
| NC(N)=NCCN1CCCCCCC1 |  | 3.58% [at 0.573 µM] |
| COc1ccc2[nH]cc(CCNC(C)=O)c2c1 |  | 3.94% |
| NCCNCCNCCNCCN |  | 1.23% [at 11.4 µM] |
| C[C@]12CCC(=O)C=C1CC[C@H]1[C@@H]3CC[C@](O)(C(=O)CO)[C@@]3(C)C[C@H](O)[C@@]12F |  | 1.24% |
| COc1ccc(C(=O)c2ccccc2)c(O)c1 | inactive |  |

| Compound | outcome | activity change, negative = cytotoxicity |
| --- | --- | --- |
| O=C(O)c1cccnc1 |  | -5.02% |
| COc1ccc(O)cc1 |  | 4.06% |
| COc1ccnc(CS(=O)c2nc3ccc(OC(F)F)cc3[nH]2)c1OC (centres undefined) |  | 1.23% |
| COC(=O)C1=C(C)NC(C)=C(C(=O)OCCc2ccc(N3CCN(C(c4ccccc4)c4ccccc4)CC3)cc2)C1c1cccc([N+](=O)[O-])c1 (centres undefined) | inactive |  |
| Cc1ccc(C(=O)C(=O)O)cc1C | inactive |  |
| CC(=O)OCC(=O)[C@@]1(OC(C)=O)[C@@H](C)C[C@H]2[C@@H]3C[C@H](F)C4=CC(=O)C=C[C@]4(C)[C@@]3(F)[C@@H](O)C[C@@]21C | inactive |  |
| CC(=O)NCCCS(=O)(=O)O | inactive |  |
| CCCCCCCN(CC)CCCC(O)c1ccc(NS(C)(=O)=O)cc1 (centres undefined) | inactive |  |
| O=C1O[C@H](CO)[C@@H](O)[C@H](O)[C@H]1O | inactive |  |
| CCCc1nn(C)c2c(=O)[nH]c(-c3cc(S(=O)(=O)N4CCN(C)CC4)ccc3OCC)nc12 | inactive |  |
| Cc1c(NC(=O)c2cccnc2)c(=O)n(-c2ccccc2)n1C | inactive |  |
| OC[C@H]1O[C@@H](Oc2ccc(O)cc2)[C@H](O)[C@@H](O)[C@@H]1O |  | 2.79% |
| CC(C)=CCC1C(=O)N(c2ccccc2)N(c2ccccc2)C1=O | inactive |  |
| CC(=O)O[C@@H]1CC2C3CCc4cc(OC(=O)c5ccccc5)ccc4C3CCC2(C)[C@H]1OC(C)=O (some centres undefined) |  | -0.805% |
| CC(=O)Nc1c(I)c(NC(C)=O)c(I)c(C(=O)O)c1I | inactive |  |
| O=C(c1ccccc1)c1ccccc1 | inactive |  |
| C[C@@H]1O[C@@H](OC[C@H]2O[C@@H](Oc3c(-c4ccc(O)c(O)c4)oc4cc(O)cc(O)c4c3=O)[C@H](O)[C@@H](O)[C@@H]2O)[C@H](O)[C@H](O)[C@H]1O | inactive |  |
| CCC[C@@H]1C[C@@H](C(=O)N[C@@H]([C@H]2O[C@H](SC)[C@H](O)[C@@H](O)[C@H]2O)[C@@H](C)O)N(C)C1 | inactive |  |
